From PubChem BioAssay (NCI)
The panel holds about 79,000 compounds, 15% with a hit somewhere; the sample as a whole holds those more often. Active and inactive are the calls of the source. No stated cut-off is given here; in the data, active means growth inhibition above about 70%; inactive means the rest.

How the values were obtained:
[1] = NCI Yeast Anticancer Drug Screen. Data for the rad52 strain (AID 147);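 further: 0% = growth of vehicle-treated control cultures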; details: S. cerevisiae rad52 mutant growth inhibition, stronger effect = higher value
Procedure, shortened: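 Growth of repair-deficient yeast cells was compared between compound-treated and vehicle-treated cultures to give percent inhibition.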

[2] = NCI Yeast Anticancer Drug Screen. Data for the wt1 strain (AID 149);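 further: 0% = growth of vehicle-treated wt1 cultures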; details: S. cerevisiae wt1 strain (SPY 50644) growth inhibition, stronger effect = higher value
Procedure, shortened: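 Measured: growth of wt1 yeast under compound versus vehicle treatment, reported as inhibition.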

[3] = NCI Yeast Anticancer Drug Screen. Data for the rad50EPP+ strain (AID 151);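 further: 0% = growth of vehicle-treated control cultures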; details: S. cerevisiae rad50 mutant strain, stronger effect = higher value
Procedure, shortened: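 Measured: growth inhibition of rad50EPP+ yeast. Reference: vehicle-treated controls. Screen uses strains with defined genetic alterations in DNA damage repair or cell cycle control.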

[4] = NCI Yeast Anticancer Drug Screen. Data for the rad50 strain (AID 155);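 further: 0% = growth of vehicle-only cultures of the same strain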; details: S. cerevisiae rad50 strain growth inhibition, stronger effect = higher value
Procedure, shortened: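 Growth of the mutant yeast was measured after compound exposure and referenced to vehicle-treated cultures.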

[5] = NCI Yeast Anticancer Drug Screen. Data for the mec2-1 strain (AID 157); details: S. cerevisiae mec2-1 strain, stronger effect = higher value
Procedure, shortened: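 Compounds were applied to mec2-1 yeast cells. Their growth was then compared with that of vehicle-treated cultures to give growth inhibition.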

[6] = NCI Yeast Anticancer Drug Screen. Data for the sgs1 mgt1 strain (AID 161);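 further: 0% = growth of cultures given vehicle only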; details: S. cerevisiae sgs1 mgt1 strain, stronger effect = higher value
Procedure, shortened: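 Compounds are added to genetically altered yeast, and growth is compared with cultures given vehicle alone to give percent inhibition.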

[7] = NCI Yeast Anticancer Drug Screen. Data for the CLN2oe strain (AID 163);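 further: 0% = growth of vehicle-only control cultures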; details: S. cerevisiae CLN2oe strain, stronger effect = higher value
Procedure, shortened: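 Cells of an engineered yeast line with disturbed cell-cycle regulation are treated with compound. Inhibition of growth is then calculated relative to the vehicle-treated reference.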

[8] = NCI Yeast Anticancer Drug Screen. Data for the cln2 rad14 strain (AID 165);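 further: 0% = growth equal to vehicle treated cultures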; details: S. cerevisiae cln2 rad14 strain, stronger effect = higher value
Procedure, shortened: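 Strain: cln2 rad14 yeast, altered in cell cycle control and DNA damage repair. Read-out: growth inhibition vs vehicle.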

[9] = NCI Yeast Anticancer Drug Screen. Data for the bub3 strain (AID 167); details: S. cerevisiae bub3 mutant strain, stronger effect = higher value
Procedure, shortened: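 Whole-cell yeast assay. The mutant strain was incubated with compounds, and growth inhibition was determined by comparison with vehicle-treated cells.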

[10] = NCI Yeast Anticancer Drug Screen. Data for the mlh1 strain (AID 171);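 further: 0% = growth of vehicle-treated control cultures of the same strain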; details: S. cerevisiae mlh1 strain growth inhibition, stronger effect = higher value
Procedure, shortened: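 Test agents were incubated with yeast bearing a defined DNA damage repair or cell cycle control alteration; values are growth inhibition normalised to vehicle-treated cultures.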

[11] = NCI Yeast Anticancer Drug Screen. Data for the sgs1 strain (AID 173);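 further: 0% = growth of vehicle-only control cultures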; details: S. cerevisiae sgs1 mutant, stronger effect = higher value
Procedure, shortened: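 Strain with an altered DNA repair or cell cycle pathway exposed to compound. Growth then measured. Value = inhibition versus vehicle control.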

[12] = NCI Yeast Anticancer Drug Screen. Data for the mlh1 rad18 strain (AID 175); details: S. cerevisiae mlh1 rad18 strain growth inhibition, stronger effect = higher value
Procedure, shortened: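 A repair-deficient yeast strain is exposed to test compound, and growth is scored relative to vehicle-treated controls.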

[13] = NCI Yeast Anticancer Drug Screen. Data for the rad18 strain (AID 177); details: S. cerevisiae rad18 mutant growth inhibition, stronger effect = higher value
Procedure, shortened: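 DNA-repair-defective yeast; compound treatment; growth inhibition scored against vehicle.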

[14] = NCI Yeast Anticancer Drug Screen. Data for the rad14 strain (AID 159);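 further: 0% = growth of vehicle-treated control cultures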; details: S. cerevisiae rad14 strain growth inhibition, stronger effect = higher value
Procedure, shortened: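 Here, inhibition of yeast growth was measured after compound exposure, using a strain with a genetic defect in DNA damage repair and vehicle-treated cultures as the reference.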

[15] = NCI Yeast Anticancer Drug Screen. Data for the wt2 strain (AID 169);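 further: 0% = growth of vehicle-treated yeast cultures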; details: S. cerevisiae wt2 strain growth inhibition, stronger effect = higher value
Procedure, shortened: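 Growth of compound-treated yeast is measured and expressed as inhibition relative to vehicle-only controls.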

[16] = at 5.0 µM (retest, dose inferred, filed as 0.5)
[17] = at 50.0 µM (retest, dose inferred, filed as 5.0)

Measured: growth inhibition

O=C(Cc1csc2[n+]1C(=O)/C(=C/c1ccc(Cl)cc1)S2)Nc1ccccc1
active: [1]; at 100.0 µM 87% | [3]; at 100.0 µM 75% | [4]; [17] 98% | [4]; at 50.0 µM 98.5% | [4]; at 100.0 µM 78% | [5]; [17] 99% | [5]; at 50.0 µM 98.8% | [6]; [17] 96% | [6]; at 50.0 µM 98.9% | [8]; [17] 98% | [8]; at 50.0 µM 98.5% | [9]; [16] 97% | [9]; [17] 99% | [9]; at 50.0 µM 98.8% | [10]; at 100.0 µM 75% | [11]; at 33.0 µM 72% | [11]; at 100.0 µM 89% | [12]; [17] 98% | [12]; at 50.0 µM 98.3%
inactive: [1]; at 1.2 µM 15% | [1]; at 3.7 µM 4% | [1]; at 11.0 µM 20% | [1]; at 33.0 µM 49% | [2]; at 1.2 µM -84% | [2]; at 3.7 µM -1% | [2]; at 11.0 µM 0% | [2]; at 33.0 µM 16% | [2]; at 100.0 µM 60% | [3]; at 1.2 µM 2% | [3]; at 3.7 µM 8% | [3]; at 11.0 µM 34% | [3]; at 33.0 µM 65% | [4]; at 1.2 µM -2% | [4]; at 3.7 µM 1% | [4]; [16] 24% | [4]; at 11.0 µM 9% | [4]; at 33.0 µM 43% | [5]; at 1.2 µM -3% | [5]; at 3.7 µM 5% | [5]; [16] 25% | [5]; at 11.0 µM 13% | [5]; at 33.0 µM 39% | [5]; at 100.0 µM 62% | [6]; [16] 2% | [7]; at 1.2 µM -6% | [7]; at 3.7 µM -14% | [7]; at 11.0 µM -12% | [7]; at 33.0 µM 8% | [7]; at 100.0 µM 47% | [8]; [16] 42% | [9]; at 1.2 µM -8% | [9]; at 3.7 µM -8% | [9]; at 11.0 µM -7% | [9]; at 33.0 µM 11% | [9]; at 100.0 µM 12% | [10]; at 1.2 µM -1% | [10]; at 3.7 µM 1% | [10]; at 11.0 µM 8% | [10]; at 33.0 µM 52% | [11]; at 1.2 µM 2% | [11]; at 3.7 µM 11% | [11]; at 11.0 µM 32% | [12]; [16] 20% | [13]; at 1.2 µM 0% | [13]; at 3.7 µM 5% | [13]; at 11.0 µM 21% | [13]; at 33.0 µM 56% | [13]; at 100.0 µM 69%

NC(N)=N/N=C\c1c2ccccc2cc2ccccc12
active: [1]; at 100.0 µM 94% | [2]; at 100.0 µM 95% | [4]; at 100.0 µM 94% | [5]; at 100.0 µM 93% | [14]; at 100.0 µM 95% | [7]; at 100.0 µM 78% | [9]; at 100.0 µM 75% | [15]; at 100.0 µM 96% | [10]; at 100.0 µM 93% | [11]; at 100.0 µM 93% | [12]; [17] 81% | [12]; at 50.0 µM 72.7% | [13]; at 100.0 µM 95%
inactive: [1]; at 1.2 µM -73% | [1]; at 3.7 µM -78% | [1]; at 11.0 µM -50% | [1]; at 33.0 µM 27% | [2]; at 1.2 µM -38% | [2]; at 3.7 µM -29% | [2]; at 11.0 µM -29% | [2]; at 33.0 µM -27% | [3]; at 1.2 µM -28% | [3]; at 3.7 µM -20% | [3]; at 11.0 µM -7% | [3]; at 33.0 µM 6% | [3]; at 100.0 µM 23% | [4]; at 1.2 µM -16% | [4]; at 3.7 µM -17% | [4]; [16] 22% | [4]; at 11.0 µM -8% | [4]; at 33.0 µM 36% | [4]; [17] 66% | [4]; at 50.0 µM 17.1% | [5]; at 1.2 µM -58% | [5]; at 3.7 µM -37% | [5]; [16] 18% | [5]; at 11.0 µM -45% | [5]; at 33.0 µM -10% | [5]; [17] 42% | [5]; at 50.0 µM 36.9% | [14]; at 1.2 µM -50% | [14]; at 3.7 µM -41% | [14]; at 11.0 µM -45% | [14]; at 33.0 µM 9% | [6]; [16] 8% | [6]; [17] 47% | [6]; at 50.0 µM 33.6% | [7]; at 1.2 µM -29% | [7]; at 3.7 µM 6% | [7]; at 11.0 µM -4% | [7]; at 33.0 µM 18% | [8]; [16] -2% | [8]; [17] 25% | [8]; at 50.0 µM 1.85% | [9]; at 1.2 µM -43% | [9]; at 3.7 µM -55% | [9]; [16] 3% | [9]; at 11.0 µM -59% | [9]; at 33.0 µM -44% | [9]; [17] 14% | [9]; at 50.0 µM 21% | [15]; at 1.2 µM -47% | [15]; at 3.7 µM -64% | [15]; at 11.0 µM -59% | [15]; at 33.0 µM -35% | [10]; at 1.2 µM -61% | [10]; at 3.7 µM -45% | [10]; at 11.0 µM -44% | [10]; at 33.0 µM 11% | [11]; at 1.2 µM -25% | [11]; at 3.7 µM -31% | [11]; at 11.0 µM -44% | [11]; at 33.0 µM -1% | [12]; [16] 29% | [13]; at 1.2 µM -74% | [13]; at 3.7 µM -68% | [13]; at 11.0 µM -51% | [13]; at 33.0 µM -30%
